Test results reported in PubChem BioAssay AID1159580 (chemical genetic matrix, 2015).
Among all 5,500 compounds or so, about 2,000 (36%) were called active. Not shown: some 18% with an inconclusive outcome. No stated cut-off is given here; in the data, active means normalized growth mostly below about 0.91 (no sharp cut-off); inconclusive means no clear call, values can overlap the other calls; inactive means mostly above about 0.92. The list shows a part of the results.

Experiment: chemical genetic growth profiling, strain panel (AID 1159580);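 further: tested at 20 µM; growth read once vehicle control cultures reached saturation at 30 °C; 1 = growth at the plate median or of vehicle wells; lower values mean less growth of the strain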
Conditions: growth OD

Measured: normalized growth

Nc1c2c(nc3ccccc13)CCCC2O (stereo not drawn)
inactive: S. cerevisiae deletion strains, locus YJR066W, strain TOR1, hits give low values 0.916 | S. cerevisiae deletion strains, locus YJR075W, strain HOC1, hits give low values 0.987 | S. cerevisiae deletion strains, locus YKL009W, strain mrt4, hits give low values 0.976 | S. cerevisiae deletion strains, locus YKL068W, hits give low values 0.987 | S. cerevisiae deletion strains, locus YKL085W, strain MDH1 (second series), hits give low values 0.991 | S. cerevisiae deletion strains, locus YKL085W, strain MDH1, hits give low values 0.991 | S. cerevisiae deletion strains, locus YKL160W, strain elf1, hits give low values 1.01 | S. cerevisiae deletion strains, locus YKL190W, strain CNB1, hits give low values 1.01 | S. cerevisiae deletion strains, locus YKR001C, strain vps1, hits give low values 0.989 | S. cerevisiae deletion strains, locus YKR026C, strain gcn3, hits give low values 1.01 | S. cerevisiae deletion strains, locus YKR091W, strain srl3, hits give low values 0.998 | S. cerevisiae deletion strains, locus YLL001W, strain dnm1, hits give low values 0.983 | S. cerevisiae deletion strains, locus YLL026W, hits give low values 0.996 | S. cerevisiae deletion strains, locus YLL041C, strain sdh2, hits give low values 1.02 | S. cerevisiae deletion strains, locus YLR027C, strain aat2, hits give low values 1.01 | S. cerevisiae deletion strains, locus YLR039C, strain RIC1, hits give low values 1.01 | S. cerevisiae deletion strains, locus YLR058C, strain SHM2, hits give low values 1.01 | S. cerevisiae deletion strains, locus YLR102C, strain apc9, hits give low values 0.984 | S. cerevisiae deletion strains, locus YLR113W, strain HOG1, hits give low values 1.03 | S. cerevisiae deletion strains, locus YLR221C, strain rsa3, hits give low values 1.02 | S. cerevisiae deletion strains, locus YLR258W, strain gsy2, hits give low values 0.996 | S. cerevisiae deletion strains, locus YLR262C, strain YPT6 (second series), hits give low values 1.01 | S. cerevisiae deletion strains, locus YLR262C, strain YPT6, hits give low values 0.963 | S. cerevisiae deletion strains, locus YLR268W, strain sec22, hits give low values 0.966 | S. cerevisiae deletion strains, locus YLR320W, strain mms22, hits give low values 1.01 | S. cerevisiae deletion strains, locus YLR330W, strain CHS5, hits give low values 0.989 | S. cerevisiae deletion strains, locus YLR342W, strain FKS1 (second series), hits give low values 1.01 | S. cerevisiae deletion strains, locus YLR342W, strain FKS1, hits give low values 1.01 | S. cerevisiae deletion strains, locus YLR357W, strain rsc2, hits give low values 0.975 | S. cerevisiae deletion strains, locus YLR370C, strain arc18, hits give low values 1 | S. cerevisiae deletion strains, locus YLR371W, strain rom2, hits give low values 0.98 | S. cerevisiae deletion strains, locus YLR384C, strain iki3, hits give low values 1 | S. cerevisiae deletion strains, locus YLR418C, strain cdc73, hits give low values 1.02 | S. cerevisiae deletion strains, locus YML016C, strain PPZ1, hits give low values 1.01 | S. cerevisiae deletion strains, locus YML032C, strain rad52, hits give low values 0.99 | S. cerevisiae deletion strains, locus YML120C, strain ndi1, hits give low values 1.03 | S. cerevisiae deletion strains, locus YML124C, strain tub3, hits give low values 0.998 | S. cerevisiae deletion strains, locus YMR058W, strain fet3, hits give low values 1.02 | S. cerevisiae deletion strains, locus YMR078C, strain ctf18, hits give low values 0.993 | S. cerevisiae deletion strains, locus YMR125W, strain sto1, hits give low values 0.997 | S. cerevisiae deletion strains, locus YMR129W, hits give low values 0.999 | S. cerevisiae deletion strains, locus YMR205C, strain PFK2, hits give low values 0.996 | S. cerevisiae deletion strains, locus YMR223W, strain ubp8, hits give low values 0.987 | S. cerevisiae deletion strains, locus YMR231W, strain pep5, hits give low values 0.999 | S. cerevisiae deletion strains, locus YMR307W, strain GAS1, hits give low values 1.08 | S. cerevisiae deletion strains, locus YNL067W, strain RPL9B, hits give low values 1.01 | S. cerevisiae deletion strains, locus YNL071W, strain lat1, hits give low values 1.01 | S. cerevisiae deletion strains, locus YNL128W, strain TEP1, hits give low values 1.02 | S. cerevisiae deletion strains, locus YNL175C, strain NOP13, hits give low values 1 | S. cerevisiae deletion strains, locus YNL183C, strain NPR1, hits give low values 0.912 | S. cerevisiae deletion strains, locus YNL197C, strain WHI3, hits give low values 0.968 | S. cerevisiae deletion strains, locus YNL209W, strain ssb2, hits give low values 1.01 | S. cerevisiae deletion strains, locus YNL224C, strain SQS1, hits give low values 1 | S. cerevisiae deletion strains, locus YNL233W, strain BNI4, hits give low values 1.03 | S. cerevisiae deletion strains, locus YNL248C, strain rpa49, hits give low values 0.992 | S. cerevisiae deletion strains, locus YNL250W, strain rad50, hits give low values 1.01 | S. cerevisiae deletion strains, locus YNL271C, strain bni1, hits give low values 0.981 | S. cerevisiae deletion strains, locus YNL298W, strain CLA4, hits give low values 0.988 | S. cerevisiae deletion strains, locus YNL307C, strain MCK1, hits give low values 0.993 | S. cerevisiae deletion strains, locus YNL322C, strain KRE1 (second series), hits give low values 1.01 | S. cerevisiae deletion strains, locus YNR049C, strain mso1, hits give low values 1.01 | S. cerevisiae deletion strains, locus YNR052C, strain pop2, hits give low values 0.966 | S. cerevisiae deletion strains, locus YOL006C, strain TOP1, hits give low values 1.13 | S. cerevisiae deletion strains, locus YOL012C, strain htz1 0.815 | S. cerevisiae deletion strains, locus YOL147C, strain pex11, hits give low values 0.999 | S. cerevisiae deletion strains, locus YOR001W, strain rrp6, hits give low values 1.03 | S. cerevisiae deletion strains, locus YOR061W, strain CKA2, hits give low values 1.01 | S. cerevisiae deletion strains, locus YOR069W, strain VPS5, hits give low values 1 | S. cerevisiae deletion strains, locus YOR070C, strain gyp1, hits give low values 1.01 | S. cerevisiae deletion strains, locus YOR080W, strain dia2, hits give low values 0.996 | S. cerevisiae deletion strains, locus YOR083W, strain WHI5 (second series), hits give low values 0.986 | S. cerevisiae deletion strains, locus YOR083W, strain WHI5, hits give low values 1.01 | S. cerevisiae deletion strains, locus YOR106W, strain vam3, hits give low values 1 | S. cerevisiae deletion strains, locus YOR136W, strain idh2, hits give low values 0.997 | S. cerevisiae deletion strains, locus YOR144C, strain elg1, hits give low values 0.999 | S. cerevisiae deletion strains, locus YOR184W, strain ser1, hits give low values 0.988 | S. cerevisiae deletion strains, locus YOR231W, strain MKK1, hits give low values 0.977 | S. cerevisiae deletion strains, locus YOR265W, strain rbl2, hits give low values 1 | S. cerevisiae deletion strains, locus YOR270C, strain vph1, hits give low values 1.02 | S. cerevisiae deletion strains, locus YOR290C, strain snf2, hits give low values 0.974 | S. cerevisiae deletion strains, locus YOR316C, strain cot1, hits give low values 0.977 | S. cerevisiae deletion strains, locus YPL051W, strain arl3, hits give low values 1.01 | S. cerevisiae deletion strains, locus YPL055C, strain LGE1, hits give low values 1.06 | S. cerevisiae deletion strains, locus YPL078C, strain atp4, hits give low values 1.01 | S. cerevisiae deletion strains, locus YPL106C, strain sse1, hits give low values 1.01 | S. cerevisiae deletion strains, locus YPL240C, strain hsp82, hits give low values 1.01 | S. cerevisiae deletion strains, locus YPL256C, strain CLN2, hits give low values 0.962 | S. cerevisiae deletion strains, locus YPR119W, strain clb2, hits give low values 0.976 | S. cerevisiae deletion strains, locus YPR141C, strain kar3, hits give low values 0.982 | S. cerevisiae deletion strains, locus YPR163C, strain tif3, hits give low values 0.973 | S. cerevisiae deletion strains, locus YPR167C, strain met16, hits give low values 0.984 | S. cerevisiae deletion strains, strain wtn01, hits give low values 0.993 | S. cerevisiae strains, strain wild type, hits give low values 1.02
